# Active and inactive are the calls of the source. Unless noted, the rule behind the calls is not given here.
# What was measured:
# [1] = system: XIP peptide (Xip251-270) binding; assay: XIP fragment 251-270 binding compounds – biochemical, small-molecule microarray, fluorescence 635/667 nm, 0.1 µg/mL protein, primary screen (AID 1182); settings: fluorescent protein binding, 635 nm, higher = more signal, called active from +8 up or from −8 down
# [2] = system: XIP peptide (Xip251-270); assay: compounds binding XIP fragment 251-270 – biochemical, small-molecule microarray, fluorescence 635/667 nm, 0.5 µg/mL protein, primary screen (AID 1183); settings: fluorescence 635 nm, higher = more signal
# [3] = blood-stage malaria parasite viability loss – strain 3D7, DAPI fluorescence, 100 nL, primary screen (AID 1184);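 note: parasites grown inside human red blood cells in medium with human serum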; settings: P. falciparum 3D7 growth, 3 d, higher = more signal
# [4] = target: Homeobox protein Hox-A13 (Mus musculus) (UniProt Q62424); assay: disruptors of Hoxa13 oligonucleotide interaction – biochemical, fluorescence polarization, labeled oligonucleotide, primary screen (AID 1185); settings: Hoxa13:DNA binding, 15 min, higher = more signal, called active from +8 up or from −8 down
# [5] = blockers of DNA damage checkpoint Chk1 activation – imaging, HeLa, hydroxyurea, phospho-Chk1 antibody, percent positive cells, primary screen (AID 1186); settings: hydroxyurea-induced phospho-Chk1 immunofluorescence imaging, higher = more signal
# [6] = blockers of DNA damage checkpoint Chk1 activation – imaging, HeLa, hydroxyurea, phospho-Chk1 nuclear intensity, primary screen (AID 1187); settings: hydroxyurea-induced phospho-Chk1 immunofluorescence imaging, higher = more signal
# Sequence of Homeobox protein Hox-A13 (Mus musculus) (Q62424 whole entry, looked up): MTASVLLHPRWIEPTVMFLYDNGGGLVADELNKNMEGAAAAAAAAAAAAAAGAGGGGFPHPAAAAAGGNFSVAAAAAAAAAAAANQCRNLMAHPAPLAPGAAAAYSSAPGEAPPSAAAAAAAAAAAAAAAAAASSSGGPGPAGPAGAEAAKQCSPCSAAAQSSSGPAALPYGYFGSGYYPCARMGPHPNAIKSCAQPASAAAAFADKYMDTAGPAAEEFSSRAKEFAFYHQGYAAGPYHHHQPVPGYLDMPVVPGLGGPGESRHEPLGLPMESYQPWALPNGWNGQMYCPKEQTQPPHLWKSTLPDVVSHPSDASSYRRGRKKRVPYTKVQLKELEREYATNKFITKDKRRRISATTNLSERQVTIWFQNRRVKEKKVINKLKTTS
SMILES,composite z-score [1],composite z-score [2],z-score [3],z-score [4],z-score [5],z-score [6]
COc1cc2c(cc1OC)CN(C(=O)[C@@H]1[C@H]3C(=O)O[C@H](c4ccccc4)[C@H](c4ccccc4)N3[C@H](c3ccc(OCCO)cc3)[C@@]13C(=O)Nc1ccc(C#CC4(O)CCCCCC4)cc13)CC2,0.784 (inactive),0.684,-2.06,3.75 (inactive),-0.124 (inactive),0.041 (inactive)
COc1cc(OC)c(C(O)C2C=CC3C(=O)N(C)C(=O)C3N2NC(=O)OC(C)(C)C)cc1Br (configuration not stated),-0.121 (inactive),0.759,-0.107,-2.6 (inactive),0.111 (inactive),-0.0533 (inactive)
COc1ccc(CCNC(=O)[C@@H]2c3ccccc3C(=O)N(Cc3cc(C(F)(F)F)cc(C(F)(F)F)c3)[C@H]2c2ccc(CO)cc2)cc1,0.381 (inactive),0.649,-1.17,-2.92 (inactive),-0.198 (inactive),0.173 (inactive)
C[C@@H]1NC(=O)[C@@]23C(=O)N[C@@H](Cc4ccccc4)C2[C@H](C)[C@@]2(C)O[C@H]2C3/C=C/C/C=C\CNC(=O)[C@@H]2CCCN2C1=O (some centres not stated),-0.85 (inactive),-0.103,0.934,-3.68 (inactive),-0.0354 (inactive),0.186 (inactive)
O=C1O[C@H](c2ccccc2)[C@H](c2ccccc2)N2[C@H]1[C@@H](C(=O)Nc1nc3ccccc3s1)[C@]1(C(=O)Nc3ccccc31)[C@H]2c1ccc(OCCO)cc1,-0.434 (inactive),0.652,-1.33,1.24 (inactive),0.0458 (inactive),-0.0249 (inactive)
COCCOC(=O)N1C(=O)[C@@]2(c3cc(C#CC4=CCCCC4)ccc31)[C@H](C(N)=O)[C@H]1C(=O)O[C@H](c3ccccc3)[C@H](c3ccccc3)N1[C@@H]2c1ccccc1OCCO,0.859 (inactive),0.823,-2.03,-1.26 (inactive),-0.176 (inactive),-0.46 (inactive)
COC1OC[C@]2(C)[C@H]3C4=C(CN2C(=O)OC(C)(C)C)[C@H](C)C(CO)C(CO)C4CC[C@@H]13 (some centres not stated),1.48 (inactive),0.745,-0.892,-4.97 (inactive),0.495 (inactive),-0.0531 (inactive)
NC(N)=NCCCn1cc(CNC(=O)[C@@H](N)Cc2ccccc2)nn1,0.196 (inactive),-1.17,0.139,-1.61 (inactive),0.262 (inactive),-0.174 (inactive)
COCCOC(=O)N1C(=O)[C@@]2(c3cc(C#CC4(O)CCCCCC4)ccc31)[C@H](c1ccc(O)cc1)N1[C@H](c3ccccc3)[C@H](c3ccccc3)OC(=O)[C@H]1[C@@H]2C(=O)NC[C@H](O)c1ccccc1,1.71 (inactive),0.681,-0.0194,-2.78 (inactive),-0.145 (inactive),-0.154 (inactive)
C=CCNC(=O)[C@H]1[C@@H]2C(=O)O[C@@H](c3ccccc3)[C@@H](c3ccccc3)N2[C@@H](c2ccc(O)cc2)[C@]12C(=O)N(C(=O)OCCOC)c1ccccc12,0.995 (inactive),0.742,-1.38,-3.73 (inactive),0.175 (inactive),-0.0776 (inactive)
O[C@@H](Cc1ccccc1)[C@@H](/C=C/C1CC1)N(CC#Cc1ccccc1)Cc1cccc(Cl)c1,-0.16 (inactive),-0.646,-1.27,0.493 (inactive),0.0959 (inactive),0.043 (inactive)
COc1ccc(CCN2C(=O)[C@@]3(Cc4ccccc42)c2ccccc2C(=O)N(Cc2ccccc2OC)[C@H]3c2ccc(CO)cc2)cc1,-0.22 (inactive),0.425,-1.39,-0.208 (inactive),-0.154 (inactive),0.0689 (inactive)
[N-]=[N+]=NCc1ccccc1C[C@@]1(C(=O)N2CCCCC2)N=C(c2ccc(OCCCO)cc2)O[C@@H]1c1ccccc1,-0.194 (inactive),0.434,-2.38,-4.86 (inactive),-0.219 (inactive),-0.234 (inactive)
CCC[C@@H]1C[C@@]1(CCC)[C@@H](NC(=O)OCc1ccccc1)c1ccc(-c2ccccc2)cc1,-0.384 (inactive),-0.237,-0.54,-3.15 (inactive),0.977 (inactive),0.198 (inactive)
CCCNC(=O)[C@@H]1c2ccccc2C(=O)N(C(C)C)[C@H]1c1ccc(CO)cc1,0.251 (inactive),0.658,-0.473,-1.88 (inactive),-0.247 (inactive),-0.333 (inactive)
CCOC(=O)C[C@H]1[C@H](OC(=O)c2cc3ccccc3oc2=O)[C@@H](NC(=O)Cc2ccc(OC)cc2)c2cc(OCCCO)ccc2N1C(=O)c1ccc2ccccc2n1,-0.426 (inactive),0.255,-1.01,-4.04 (inactive),0.134 (inactive),0.203 (inactive)
C=CC[C@]1(C(=O)NCCN2CCOCC2)N=C(c2ccc(OCCCO)cc2)O[C@H]1c1ccccc1CN=[N+]=[N-],0.882 (inactive),0.887,-2.29,-4.74 (inactive),-0.005 (inactive),0.23 (inactive)
COc1ccc(-c2nc(-c3ccccc3)c3c(c2C)CO[Si]3(C(C)C)C(C)C)cn1,-0.447 (inactive),-0.447,0.193,-3.37 (inactive),0.0411 (inactive),0.126 (inactive)
COc1ccccc1CN1C(=O)c2ccccc2[C@@]2(Cc3ccccc3N(CC(F)(F)F)C2=O)[C@@H]1c1ccc(CO)cc1,0.182 (inactive),0.555,-0.384,-0.814 (inactive),0.149 (inactive),0.312 (inactive)
COCCOC(=O)N1C(=O)[C@@]2(c3cc(C#CCC(C(=O)OC)C(=O)OC)ccc31)[C@H](C(=O)N1CCc3cc(OC)c(OC)cc3C1)[C@H]1C(=O)O[C@H](c3ccccc3)[C@H](c3ccccc3)N1[C@@H]2c1ccc(OCCO)cc1,0.655 (inactive),0.749,-2.1,3.49 (inactive),-0.0997 (inactive),0.159 (inactive)
COC(=O)[C@@]1(Cc2ccccc2N=[N+]=[N-])N=C(c2ccc(OCCCO)cc2)O[C@H]1c1ccccc1N=[N+]=[N-],0.764 (inactive),0.848,-2.03,-0.305 (inactive),-0.362 (inactive),-0.267 (inactive)
CC(=O)NCCCC[C@@H]1NC(=O)[C@H]2C[C@@H](C(=O)NCCCC[N+](C)(C)C)[C@@H](c3cccc(OCCO)c3)N2C1=O,2.02 (inactive),0.823,-0.207,-1.96 (inactive),0.0751 (inactive),0.341 (inactive)
